For 38 compounds, growth results are on record in PubChem BioAssay (NCI).

This is part of a sample that, as a whole, favours compounds with a hit. Of some 83,000 tested, about 20% had one in any assay.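 Testing used 96-well plates and a 48-hour single-concentration exposure. Example: -40 means 40% of the starting cells died.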 Values without a mark were called inactive. The source made the active and inactive calls. The calls were made as follows: active = growth percent below 10; inactive = the rest.

The experiment deals with SF-268 CNS. Nature of the experiment: NCI-60 one-dose screen, 48 h (100 = growth as untreated, 0 = no growth, -100 = all killed). Conditions: 10 µM.
As for `Cc1ccc(-c2nc3ccc(C(=O)N=Nc4c(O)[nH]c5ccc(Br)cc45)cc3[nH]2)cc1`, the growth was 44.3%. As to `CCCCCc1ccc(S(=O)(=O)Nc2cc(-c3csc(N(C)C(C)=O)n3)ccc2N2CCN(C)CC2)cc1`, the growth was 73.2%. The value for `Cc1ccc(NC(=O)NCn2c(=O)[nH]c3ccccc3c2=O)cc1` was 64.3%.

Consider `Cc1ccc(C(=O)NCCCNc2nc(Nc3ccc(N4CCN(C)CC4)cc3)nc3ccsc23)cc1`, for which the growth is 60.4%.

Take `CNC(=O)c1cccc(N2CCc3c2ccc(NC(=O)Nc2ccc(N4CCN(C)CC4)c(C(F)(F)F)c2)c3F)c1`: the growth is -62.7% (active). As to `COC1CC(Cn2cc(COc3ccc4ccc(=O)oc4c3)nn2)C(OCc2ccccc2)C(OCc2ccccc2)C1OCc1ccccc1` (stereo not drawn), the growth was 122%.

`Cc1ccc(NC(=O)c2ccc(-n3c(=O)[nH]c4ccccc4c3=O)cc2)cc1`: the growth is 84.4%. The value for `O=C(Cn1cc(CSc2nnc3oc4ccccc4n23)nn1)Nc1ccc(Br)cc1` was 37.8%; that for `NC(=Nc1ccc(OCCCCCCCCn2ccnn2)cc1)c1ccccc1` was 72.4%. As to `C=C(C)[C@@H]1CC[C@]2(C)[C@H](CC=C3[C@@H]4CC(C)(C)CC[C@]4(C(=O)N4CCOCC4)CC[C@]32C)[C@@]1(C)CCCN`, the growth is -76% (active). For the compound `CC(=C(c1ccc(OCCN2CCCCC2)cc1)c1ccc(OCCN2CCCCC2)cc1)c1ccccc1`, the growth is 34.5%. `CN1CCN(c2ccc(Nc3nc(NCCCNC(=O)c4ccccc4)c4sccc4n3)cc2)CC1`: the growth was 77.6%.

For the compound `COc1cccc(C(N)=Nc2ccc(OCCCCCCn3cncn3)cc2)c1`, the growth was 68.9%.

As for `O=C(CS(=O)(=O)c1oc(-c2ccc(Cl)cc2)nc1S(=O)(=O)c1ccccc1)N1CCCC1`, the growth is 74.5%. The value for `CC1(C)CC[C@]2(C(=O)N3CCOCC3)CC[C@]3(C)C(=CC[C@@H]4[C@@]5(C)CC[C@H](NCO)C(C)(C)[C@@H]5CC[C@]43C)[C@H]2C1` was -76.5% (active); that for `CC(=O)NCC1=C(C)C=C2C(=O)[C@](C)(O)C3(CC3)C(C)=C21` was 18.3%; that for `C#Cc1ccc(S(=O)(=O)Nc2cccc(-c3csc(NC(C)=O)n3)c2)cc1` was 87.3%. As for `C=C[C@H]1[C@H](O[C@@H]2OC(CO)[C@@H](O)[C@H](O)C2OC(=O)c2c(O)cc(O)cc2-c2cccc(O)c2)OC=C2C(=O)OCC[C@H]21` (stereo partly drawn), the growth is 101%.

Take `O=C(c1ccc(-n2c(=O)[nH]c3ccccc3c2=O)cc1)N1CCOCC1`: the growth was 88.1%.

Consider `CCN(CC)CCOc1ccc(C(=C(C)c2ccccc2)c2ccc(OCCN(CC)CC)cc2)cc1`, for which the growth was 11.6%. In the case of `CNC(=O)c1cc(-c2ccc(NC(=O)Nc3ccc(C)cc3)cc2)nc2cccnc12`, the growth was 104%. With `O=C(Cn1cc(CSc2nnc3oc4ccccc4n23)nn1)Nc1cccc(Cl)c1`, the growth was 71.8%. The value for `CC1(C)CC[C@]2(C(=O)NCCCNCCCCNCCCN)CC[C@]3(C)C(=CC[C@@H]4[C@@]5(C)Cc6c([nH]c7ccccc67)C(C)(C)[C@@H]5CC[C@]43C)[C@H]2C1` was 113%; that for `CCC(C)S(=O)(=O)c1oc(-c2ccc(C)cc2)nc1S(=O)(=O)c1ccccc1` (stereo not drawn) was -49.1% (active); that for `CC(=O)Nc1nc(-c2ccc(N3CCN(C)CC3)c(NS(=O)(=O)c3cccc4c(N(C)C)cccc34)c2)cs1` was 78.5%.

Take `N[C@@H](CSSC[C@H](N)C(=O)Nc1ccc(OCC2CCCC2)cc1)C(=O)Nc1ccc(OCC2CCCC2)cc1`: the growth is -73.1% (active). In the case of `O=C(Nc1ccncc1)c1ccc(-n2c(=O)[nH]c3ccccc3c2=O)cc1` it was 110%. As to `CN1CCN(c2ccc(Nc3nc(NCCCNC(=O)c4ccc(F)cc4)c4sccc4n3)cc2)CC1`, the growth is 74.6%. Regarding `CC1(C)CC[C@]2(C(=O)O)CC[C@]3(C)C(=CC[C@@H]4[C@@]5(C)C/C(=C/c6ccncc6)[C@H](O)C(C)(C)[C@@H]5CC[C@]43C)[C@@H]2C1`, the growth is 46.9%. Turning to `Cc1cc2c(c(O)c1Br)-c1ncoc1C(=O)[C@]1(C)CC[C@H](C(C)C)[C@H]21`, the growth was 49.4%. The value for `Cc1ccc(/C=C(\C#N)n2nnc3c(F)cccc32)cc1` was 24.3%. Turning to `Cc1cc(C)nc(SCC(=O)Nc2ccc(S(N)(=O)=O)cc2)n1`, the growth was 125%.

With `COc1ccc(-c2nc(S(=O)(=O)c3ccc(C)cc3)c(S(=O)(=O)CC(=O)N(C)Cc3ccccc3)o2)cc1`, the growth is 64.8%. Consider `O=c1[nH][nH]c(Nc2ccccc2)c1N=Nc1ccc(F)cc1`, for which the growth is 81.5%. `CN1CCN(c2ccc(Nc3nc(NCCCNC(=O)C4CCCCC4)c4sccc4n3)cc2)CC1`: the growth was 62.2%. `COc1ccc(-c2nc(S(=O)(=O)c3ccccc3)c(S(C)(=O)=O)o2)cc1`: the growth was 61.8%.

Turning to `c1ccc(C(=C(c2ccc(OCCN3CCCCC3)cc2)c2ccc(OCCN3CCCCC3)cc2)C2CCCC2)cc1`, the growth is -61% (active). On to `COc1ccc(C(C)=C(c2ccc(OCCCN(C)C)cc2)c2ccc(OCCCN(C)C)cc2)cc1`, for which the growth was -73.7% (active).
